Wnt bcat act: activates Wnt/beta-catenin signaling in a reporter cell assay. activation, % at 9.35 µM. 300,000 compounds, 1.2% hits. activator, plate reader. AID 743398; in the data active = activation above about 30%, passing the limit was not always enough;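 also: 0% = neutral control wells and 100% = positive control wells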
EWS-Fli block: EWS/Fli transcriptional activity inhibition | A673 NR0B1-luciferase reporter, viability-normalised | inhibition, % at 12.6 µM | 350,000 compounds, 0.67% hits;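 active = mean inhibition of at least 50% after viability correction, with every replicate also passing that limit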;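 also: firefly luciferase signal divided by Alamar Blue viability fluorescence both relative to DMSO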
PAX8 reporter: PAX8 transcriptional activity inhibition. RMG-I TPO-luciferase reporter, SteadyGlo, 24 h. inhibition, % at 12.6 µM. 360,000 compounds, 1.2% hits;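 active = mean replicate inhibition at least 60% with every replicate also reaching 60%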;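 also: luciferase light reporting Pax8 driven TPO promoter activity; plate controls were median of neutral control wells for no effect and mitoxantrone controls for full effect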
esBAF inh: inhibitors of esBAF chromatin remodeling in mouse ES cells; Bmi1-luciferase knock-in reporter, 24 h; 100% = twice the neutral-well signal; reporter increase, % at 12.5 µM; 350,000 compounds, 2% hits; in the data active = activation above about 40%;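 also: 0% = median of the plate's neutral control wells and 100% = double that signal; a rise in the Bmi1 reporter signal indicates esBAF inhibition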
TRPM1 prom inh: reduces MITF-dependent TRPM1 promoter luciferase signal; SK-MEL-5 TRPM1 promoter luciferase, 24 h; inhibition, % at 12.5 µM; 330,000 compounds, 0.83% hits;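 active = mean inhibition across replicates of 60% or more, whatever share of single replicates reaches that level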
MITF act: MITF TRPM1 promoter activation in melanoma cells; AID 588334; activation, % at 12.5 µM; 300,000 compounds, 0.75% hits; SK-MEL-5 TRPM1-promoter luciferase, 24 h; % of positive control, neutral wells = 0;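 active = mean activation of at least 80% with every replicate also reaching 80%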;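 also: 0% = neutral control wells and 100% = parthenolide positive control wells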
The depositor's hits bear a star; ? = inconclusive; / = not tested or not shown; ! = a repeat was not active. An excerpt weighted towards active compounds, which were near 4% of everything screened.

SMILES	Wnt bcat act	EWS-Fli block	PAX8 reporter	esBAF inh	TRPM1 prom inh	MITF act
COc1ccc(NC(=O)Nc2ccc3c(c2)[C@@H]2C[C@H](CC(=O)NCc4ccccc4F)O[C@@H](CO)[C@@H]2O3)cc1	/	0	-12	2	/	/
NC(=O)c1c(NC(=O)c2ccc([N+](=O)[O-])o2)sc2c1CCCC2	2	-49	47	/	62*	-61
Oc1c(-c2cc(-c3ccco3)[nH]n2)ccc2ccccc12	/	/	-139	65*	-23	27
Cc1ccc(NC(=O)COC(=O)c2c(C)nn(-c3ccccc3)c2C)cc1	-1	-2	-9	-3	-3	2
O=[N+]([O-])c1ncccc1OCc1ccc(Cl)c(Cl)c1	18	-94	-110	67*	-66	67
COc1ccc(NC(=S)NCc2ccc(F)cc2)cc1	3	-6	-36	42*	5	-7
Cc1ccc(NC(=O)c2ccccc2)cc1	/	/	-149	?	-74	/
CCOC(=O)Cn1cc(/C=C/[N+](=O)[O-])c2ccccc21	14	-6	17	-2	9	-5
Nc1ccccc1SC(CC(=O)c1ccccc1)c1ccc([N+](=O)[O-])cc1 (stereo not drawn)	80*	-52	-113	29	/	/
C[C@H](CO)N1C[C@H](C)[C@@H](CN(C)S(=O)(=O)c2cccs2)OCCCC[C@H](C)Oc2ccc(NS(=O)(=O)c3ccc(Cl)cc3)cc2C1=O	/	5	100*	11	/	/
C[C@@H]1CN([C@@H](C)CO)S(=O)(=O)c2ccc(-c3cncnc3)cc2O[C@H]1CN(C)C(=O)Cc1ccccc1	/	-5	8	0	/	/
CC1CCc2nc(NC(=O)Cc3cccs3)sc2C1 (stereo not drawn)	-3	/	/	58*	-126	126*
Cc1ccccc1NC(=O)CN1C(=O)C2C3CC(C(Br)C3Br)C2C1=O (stereo not drawn)	0	5	63*	/	-7	7
O=C(C[C@H]1CC[C@@H](NS(=O)(=O)c2ccccc2F)[C@@H](CO)O1)NCCCN1CCOCC1	/	5	-13	3	/	/
c1ccc(Cn2c(-c3cncs3)nc3ccccc32)cc1	/	/	/	66*	-43	47
CC(=O)Nc1cccc(-c2ccnc3c2CC(C)(C(=O)Nc2cccc(OC(F)(F)F)c2)O3)c1 (stereo not drawn)	-13	52*	/	-6	/	/
O=C(COc1ccc(F)cc1)c1ccc2c(c1)CCCC2	/	/	/	42*	-80	?
Cc1ccc(C(=O)NC(=S)Nc2cccc3nsnc23)cc1	/	/	/	63*	-11	9
O=C1c2ccc(-c3nc4ccccc4o3)cc2C(=O)N1Cc1ccccc1	/	/	64*	-6	10	/
CCCCSc1ncnc2c1ncn2C1CCCCO1 (stereo not drawn)	52*	-17	/	16	-89	90*
O=C(Nc1ccc2c(c1)OCO2)c1csc(COCCO)n1	/	/	/	19	/	/
COc1ccc2c3c(n(C)c2c1)[C@@H](CO)N(C(=O)Nc1ccc(F)cc1)CC31CN(S(=O)(=O)c2cccs2)C1	/	12	/	/	/	/
Cc1ccc(S(=O)(=O)Nc2ccc3c(c2)C(=O)N([C@@H](C)CO)C[C@H](C)[C@@H](CN(C)C(=O)c2ccccc2)OCCCC[C@H](C)O3)cc1	/	-5	30	0	/	/
N#C/C(=C\c1ccc(O)c([N+](=O)[O-])c1)C(=O)NCc1ccccc1	47*	1	-10	-10	12	-10
O=C1c2ccccc2C(=Cc2cccnc2)c2ccccc21	-4	-23	10	20	/	/
SMILES	Wnt bcat act	EWS-Fli block	PAX8 reporter	esBAF inh	TRPM1 prom inh	MITF act
O=C(NCc1ccccc1)c1ccc(NC(=O)C2CC2)cc1	3	-5	13	4	-11	10
Cc1cnc(NC(=O)c2ccc3c(c2)OCCO3)s1	-23	77*	99*	-9	82*	-81
O=C(C[C@@H]1C[C@H]2c3cc(NC(=O)Nc4ccc(C(F)(F)F)cc4)ccc3O[C@H]2[C@H](CO)O1)NC1CCCCC1	/	19	67*	18	/	/
CN1C(=O)c2cc(NC(=O)C3CC3)ccc2OC[C@H]2O[C@H](CC(=O)O)CC[C@@H]21	/	12	/	/	/	/
C[C@@H]1CCCCO[C@@H](CN(C)Cc2ccc3c(c2)OCO3)[C@@H](C)CN([C@@H](C)CO)C(=O)c2cc(NS(=O)(=O)c3ccc(F)cc3)ccc2O1	/	5	25	1	/	/
C[C@@H](NC(=O)[C@@H]1[C@@H](CO)[C@@H]2Cn3c(ccc(-c4ccncc4)c3=O)[C@H]1N2C)c1ccccc1	/	-2	1	-3	/	/
C[C@@H]1CCCCO[C@@H](CN(C)Cc2ccccc2)[C@H](C)CN([C@@H](C)CO)C(=O)c2cc(NC(=O)Cc3ccccc3)ccc2O1	/	6	2	1	/	/
COc1cccc(NC(=O)c2ccc(CN3CCOCC3)cc2)c1	3	/	/	40	-51	/
CNS(=O)(=O)c1cccc(C(=O)OCC(=O)c2cc(C)n(CC3CCCO3)c2C)c1 (stereo not drawn)	10	-48	-89	-6	-32	33
C[C@@H]1CCCCO[C@H](CN(C)S(=O)(=O)c2ccccc2)[C@H](C)CN([C@@H](C)CO)C(=O)c2cc(NS(=O)(=O)c3cn(C)cn3)ccc2O1	/	4	16	6	/	/
CN1c2ccc(-c3cccc(F)c3)cc2[C@H]2[C@H](CCN2C(=O)C2CC2)[C@@H]1CO	/	0	1	-5	/	/
C[C@H]1CCCCO[C@H](CN(C)Cc2ccc(Cl)c(Cl)c2)[C@@H](C)CN([C@@H](C)CO)C(=O)c2cc(NC(=O)c3ccccc3)ccc2O1	/	13	67*	-2	/	/
CCCOC1CCCN(C(=O)CCc2nnc(-c3ccc4c(c3)OCO4)o2)C1 (stereo not drawn)	-2	-67	-150	39	-69	68
C[C@H](CO)N1C[C@H](C)[C@H](CN(C)C(=O)Nc2cccc3ccccc23)Oc2ccc(NC(=O)C3CC3)cc2CC1=O	/	-1	3	-3	/	/
c1ccc(Cc2cc(-c3ccccc3)on2)cc1	/	/	/	66*	-78	/
O=C(COC(=O)c1ccc(F)c([N+](=O)[O-])c1)NC(=O)NCc1ccccc1	0	9	3	1	70*	-69
COc1cccc(CNC(=O)C[C@@H]2CC[C@@H](NC(=O)C3CC3)[C@@H](CO)O2)c1	/	2	1	1	/	/
CCCC#Cc1ccc2c(c1)O[C@@H](CN(C)S(=O)(=O)c1cccc(OC)c1)[C@@H](C)CN([C@@H](C)CO)S2(=O)=O	/	17	66*	7	/	/
Cc1ccsc1/C=N/NC(=O)c1cc(-c2ccncc2)nc2ccccc12	-10	41	69*	/	22	-24
Nc1ccc(-n2ccnc2)cc1	/	/	/	/	4	-4
O=C(O)CCCNC(=O)C(c1ccccc1)c1ccccc1	0	1	164*!	/	-6	7
O=C(N/N=C\c1ccc([N+](=O)[O-])s1)c1cncc(Br)c1	-4	-6	86*	/	78*	-77
COc1ccccc1S(=O)(=O)N1CC[C@@H]2[C@H](CO)N(C)c3ccc(C#Cc4cccc(F)c4)cc3[C@@H]21	/	-30	-10	3	/	/
CCOc1ccc(CCNC(=O)/C=C/c2ccco2)cc1OCC	34*	5	-4	2	-21	20
O=C(Nc1ccccn1)c1ccc(-c2ccccc2)cc1	7	73*	-1	-68	13	/

Bioassay records from PubChem.
